Test results published in PubChem BioAssay AID1159580 (chemical genetic matrix, 2015).
Screen size: about 5,500 compounds; about 2,000 (36%) were called active. Roughly 18% stayed inconclusive and do not appear here. No stated cut-off is given here; in the data, active means normalized growth mostly below about 0.91 (no sharp cut-off); inconclusive means no clear call, values can overlap the other calls; inactive means mostly above about 0.92. Some of the results follow.

Assay: chemical genetic growth profiling, strain panel (AID 1159580);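 further: tested at 20 µM; growth read once vehicle control cultures reached saturation at 30 °C; 1 = growth at the plate median or of vehicle wells; lower values mean less growth of the strain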
Settings: S. cerevisiae deletion strains, growth OD
[1] = locus YAL040C, strain CLN3, active compounds read low
[2] = locus YCL061C, strain MRC1 (second series), active compounds read low
[3] = locus YDR150W, strain NUM1, active compounds read low
[4] = locus YDR363W, strain ESC2, active compounds read low
[5] = locus YER002W, strain NOP16, active compounds read low
[6] = locus YGR229C, strain SMI1, active compounds read low
[7] = locus YNL128W, strain TEP1, active compounds read low
[8] = locus YNL175C, strain NOP13, active compounds read low
[9] = locus YNL197C, strain WHI3, active compounds read low
[10] = locus YOR083W, strain WHI5 (second series), active compounds read low

Measured: normalized growth

CC(C)(C)c1ccc(C(O)CCCN2CCC(C(O)(c3ccccc3)c3ccccc3)CC2)cc1 (stereo unspecified)
active: [5] 1.22 [resistant] | [8] 1.25 [resistant] | [9] 1.15 [resistant]
inactive: locus YAL013W, strain DEP1, active compounds read low 0.984 | [1] 0.991 | [2] 1 | [3] 1.01 | [4] 1 | [6] 0.936 | locus YHR030C, strain SLT2, active compounds read low 0.952 | locus YHR079C, strain IRE1, active compounds read low 0.941 | locus YJL095W, strain BCK1, active compounds read low 0.973 | locus YJR066W, strain TOR1, active compounds read low 0.972 | locus YLR113W, strain HOG1, active compounds read low 0.978 | locus YMR307W, strain GAS1, active compounds read low 1.01 | [7] 1.09 | locus YNL153C, strain GIM3, active compounds read low 1.01 | locus YNL183C, strain NPR1, active compounds read low 0.936 | [10] 1.05 | locus YOR231W, strain MKK1, active compounds read low 0.966 | locus YPL055C, strain LGE1, active compounds read low 0.978 | locus YPL256C, strain CLN2, active compounds read low 0.955

CN1[C@@H](CC(=O)c2ccccc2)CCC[C@H]1C[C@H](O)c1ccccc1
inactive: [1] 1.01 | [2] 1.01 | [3] 1.01 | [4] 0.984 | [5] 1 | [6] 0.99 | locus YJR075W, strain HOC1, active compounds read low 1.01 | locus YMR263W, strain SAP30, active compounds read low 1.01 | [7] 1 | [8] 1.02 | [9] 1.01 | locus YNL224C, strain SQS1, active compounds read low 1 | [10] 1.02 | locus YPL241C, strain CIN2, active compounds read low 1.01
